Assay results taken from PubChem BioAssay (NCATS).
Activity calls are given as the source filed them. A call without a number means that no potency is given here. Calls follow the shape of the dose curve; as a rule, active = well fitted activation curve with a large enough effect; inconclusive = small, poorly fitted or top-dose-only effect; inactive = flat fitted curve, though single readings scatter.

Assay: Confirmation and Secondary Assay for Modulators of Hemoglobin Beta Chain Splicing at IVS2 705 locus (AID 930)
Conditions: HeLa EGFP-705 splicing reporter, GFP fluorescence, 48 h; series mostly up to 46.1 µM
Excerpt: NIH Chemical Genomics Center [NCGC] NIH Molecular Libraries Screening Centers Network [MLSCN] MLSCN Grant: 1 X01 MH080684-01 PI Name: Dr. Ryszard Kole NCGC Assay Overview: Modulation of Alternative Splicing as Therapy Abnormal splicing is associated with a number of diseases, including cancer and genetic diseases such as cystic fibrosis, muscular dystrophy and beta-thalassemia. Alteration of disease associated splicing patterns provides a promising target for treatment. […] Mutations in the second intron of the b-globin gene at positions 654 or 705 are clinically relevant and cause mis-splicing which results in an out of frame gene product. […] EGFP-705 HeLa Cells as screen system. HeLa cell lines were stably transfected with a construct in which the EGFP (enhanced green fluorescent protein) cDNA was interrupted by the second intron of the beta-globin gene (IVS2-705). The ISV2 intron contains mutations which cause mis-splicing of EGFP and premature termination of EGFP which results in a nonfluorescent protein product. […] Expression of the transgene was driven by the CMV promoter. We concluded that a low molecular weight compound, which restored correct splicing of intron 2 would also generate functional EGFP protein, resulting in a fluorescent signal. Thus, the HeLa cells that express the EGFP-705 construct can be used for validation of splice site specificity of compounds identified in primary screening of the ISV2 654 construct.
NCGC Assay Protocol Summary: Confirmatory Screening. Freshly thawed HeLa EGFP-705 cells were seeded in 5 ul of optimem media (Invitrogen) containing 2 % fetal calf serum (Hyclone) and 1x penicillin/streptomycin (Invitrogen) at a concentration of 500 cells per well in 1536-well plates. Cells were incubated overnight at 37C in 5% CO2. The next day, cells were treated with DMSO, 500 nM antisense ISV2 654 PNA control oligo, or library compound and allowed to grow at 37C in 5% CO2 for 2 days. The PNA oligo blocked the mutation site in the intron and allowed proper (wild type) splicing to occur, resulting in full length EGFP expression and also allowed for optimization of the assay parameters. Plates were read in the Acumen Explorer (TTP Labtech) using 488 nm laser excitation and 500-520 nm emission PMT filter in a 1 x 8 uM capture mode. Fluorescnet objects ranging in size from 5 to 250 uM were measured and the total peak GFP intensity for each well was used for data analysis. Keywords: Thalassemia, beta-thalassemia, beta-globin, EGFP, ISV2 654, ISV2 705, SSO, PNA, antisense, splicing, MLSMR, MLSCN, NIH Roadmap, qHTS, NCGC

| SMILES | Potency |
| --- | --- |
| NC(=O)c1ccc(N)nc1 | inactive |
| O=c1ccc2cc(O[C@H]3OC(CO)C(O)C(O)C3O)c(O)cc2o1 (stereo not given in full) | inactive |
| CCN1C[C@@]2(OC(=O)c3ccccc3NC(C)=O)CCC(OC)[C@@]34C5CC6C(OC)C[C@@](O)(C(CC23)[C@@H]14)C5(O)C6OC (stereo not given in full) | inactive |
| C#CCOS(=O)OC1CCCCC1Oc1ccc(C(C)(C)C)cc1 (stereo not given) | inactive |
| FC(F)(F)c1cccc(N2CCNCC2)c1 | inactive |
| C=CCc1ccc2c(c1)OCO2 | inactive |
| C[C@@]12CCC3C(CC[C@@H]4CC(O)CC[C@@]34C)C1CCC2O (stereo not given in full) | inactive |
| COc1cc2c(cc1OC)[C@@]13CCN4CC5=CCOC6CC(=O)N2C1[C@H]6[C@@H]5C[C@@H]43 (stereo not given in full) | inactive |
| CC(C)CC(CN)CC(=O)O (stereo not given) | inactive |
| O=C1C(Cl)=C(Cl)C(=O)C(Cl)=C1Cl | inactive |
| CCc1cccc(CC)c1N(COC)C(=O)CCl | inactive |
| CC(C)Nc1nc(Cl)nc(NC(C)C)n1 | inactive |
| C[C@]12CCC3C(CC[C@]4(O)CC(O)CC[C@@]34C=O)[C@]1(O)CCC2C1=CC(=O)OC1 (stereo not given in full) | inactive |
| NNCc1ccccc1 | inactive |
| COc1ccc(/C=C/c2cc(O)cc(O)c2)cc1 | inactive |
| O=C(O)c1nn(Cc2ccc(Cl)c(Cl)c2)c2ccccc12 | inactive |
| CCC12C=CCN3CCC4(c5ccc(OC)cc5N(C)C4[C@@](O)(C(=O)OC)C1OC(C)=O)C32 (stereo not given in full) | inactive |
| CCCCCCC(C)OC(=O)COc1ccc(Cl)cc1Cl (stereo not given) | inactive |
| COc1c2c(cc3c1OCO3)C13C=CC(OC)CC1N(C2)CC3O (stereo not given) | inactive |
| CC1=NCCc2c1[nH]c1cc(O)ccc21 | inactive |

| SMILES | Potency |
| --- | --- |
| CN1C2CC(OC(=O)C(CO)c3ccccc3)CC1C(O)C2 (stereo not given) | inactive |
| C=CCc1ccc(OC)cc1 | inactive |
| CCC(C)C(=O)O[C@@H]1C[C@@]2(C)C(c3ccoc3)OC(=O)CC23OC2(C)O[C@@]14[C@@]1(C)C(CC(=O)OC)C5(C)CC1(O)C(O)(C5OC(=O)C1(C)OC1C)C(OC(C)=O)[C@@]34O2 (stereo not given in full) | inactive |
| CC1(C)C(=O)C=C[C@@]2(C)C1=C(O)C(=O)[C@@]1(C)C2CC[C@@]2(C)C(c3ccoc3)C[C@H]3O[C@@]321 (stereo not given in full) | inactive |
| COC1CC(OC2CC[C@@]3(C=O)C4CC[C@]5(C)C(C6=CC(=O)OC6)CC[C@@]5(O)C4CC[C@]3(O)C2)OC(C)C1O (stereo not given in full) | inactive |
| N#Cc1c(Cl)cccc1Cl | inactive |
| CNC(=O)Oc1cccc2c1OC(C)(C)C2 | inactive |
| O=C(O)COc1ccc(Cl)cc1Cl | inactive |
| COc1cc2c3cc1Oc1c(OC)c(OC)cc4c1C(Cc1cccc(c1)Oc1ccc(c(O)c1)CC3N(C)CC2)N(C)CC4 (stereo not given) | inactive |
| COC1=CC23CCCN2CCc2cc4c(cc2C3C1O)OCO4 (stereo not given) | inactive |
| COc1c(CC=C(C)C)c2c(c3oc(=O)c(-c4ccc(O)cc4)c(O)c13)C=CC(C)(C)O2 | inactive |
| CC([C@H](O)c1ccccc1)N(C)C (stereo not given in full) | inactive |
| O=C1c2ccccc2-c2cccc3cccc1c23 | inactive |
| CN(C)C1C(=O)C(C(N)=O)=C(O)[C@@]2(O)C(=O)C3=C(O)c4c(O)ccc(Cl)c4[C@](C)(O)C3CC12 (stereo not given in full) | inactive |
| O=C(O)CCC1NCC2CC1CN1CCCCC21 (stereo not given) | inactive |
| NCC(=O)c1ccccc1 | inactive |
| CC(=O)OC1CC(OC(C)=O)[C@]2(C)C(CC(OC(C)=O)[C@]3(C)C2CC[C@@]2(C)C(c4ccoc4)C(=O)C4O[C@]432)C1(C)C (stereo not given in full) | inactive |
| CC(N)C(O)c1ccc(O)c(O)c1 (stereo not given) | inactive |
| Cc1ccccc1-c1cncnc1NCCc1cnc[nH]1 | inactive |
| ClC1=C(Cl)C2(Cl)C3C4CC(C5OC45)C3C1(Cl)C2(Cl)Cl (stereo not given) | inactive |
